# Rows were chosen to be rich in hits. Some 2.4% of all compounds tested hit in one or more screens of this group.
# Tb PFK inh-1 = blocks T. brucei phosphofructokinase; O15648; Potency, µM (highest dose often 57.5 µM), most hits filed as inhibitors; T. brucei PFK, ADP-Glo luminescence; AID 485367; 0.17% of 330,000 active; note: nearly all actives have a fitted effect of over 60% in size
#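 Luminescent ADP detection (ADP-Glo, two-step: ATP depletion then ADP-to-ATP conversion for luciferase) reported PFK activity after 45 min room-temperature reaction of 1.25 nM enzyme with 0.5 mM F6P and 0.1 mM ATP at pH 8.0.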
# PKM2 act = increases activity of human pyruvate kinase M2. P14618. purified PKM2, Kinase-Glo ATP luminescence, activation; response scale: 0% is enzyme alone, no compound. Potency, µM (top dose mostly 57.5 µM), usual class: activators. 0.34% of 260,000 active. AID 1631; note: nearly all actives have a fitted effect of over 55% in size
#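 Kinase-Glo luminescence reports ATP generated from ADP (0.1 mM) and PEP (0.5 mM) by purified hPK-M2 after 1 h at room temperature, pH 7.2 imidazole buffer; intermediate enzyme activity allows detecting inhibitors and activators.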
# ELG1 DNA repair = blocks ELG1-dependent DNA repair in HEK293T cells; HEK293T ELG1-luciferase reporter, luminescence, 16 h; DNA damage induced by 5-fluorouridine; Potency, µM (titrated, usually from 46.1 µM), most hits filed as inhibitors; 2.3% of 330,000 active; note: nearly all actives have a fitted effect of over 55% in size
#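 5-Fluorouridine DNA damage + compound/DMSO, 2,000 cells/well, 16 h, 37 °C/5% CO2. ONE-Glo, 30 min RT, luminescence. Readout = decrease in reporter signal.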
# PGK inhibitor = T. brucei PGK inhibition. AID 602233. P07378. PGK/GAPDH coupled, Kinase-Glo luminescence, 60 min. 0.043% of 380,000 active. Potency, µM (highest dose often 57.5 µM), usual class: inhibitors; note: nearly all actives have a fitted effect of over 60% in size
#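 Recombinant glycosomal PGK reaction used 1,3-bisphosphoglycerate generated in-well by GAPDH (100nM final) in 100mM TEA pH 7.6, 5mM MgCl2, 0.01% Tween-20. After 60 minutes at room temperature, ATP was read by Kinase-Glo Plus luminescence end-point.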
# Rango dissoc inh = inhibition of RanGTP-driven Rango-importin beta dissociation | O95149+P62826 | Biochemical FRET Rango-importin beta, RanGTP-induced dissociation | Potency, µM (series often up to 46.1 µM) | 0.071% of 340,000 active | AID 540253; calls by dose curve; note: nearly all actives have a fitted effect of over 45% in size
#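 Quantitative HTS using a FRET biosensor: 0.1 uM Rango, 0.25 uM importin beta, 0.6 uM Ran, 2 mM GTP, 0.2 uM RCC1 final, PBS with DTT, Tween-20 and BSA. Post-read taken 45 min after Ran addition.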
# Rango-impB inh = inhibitors of Rango-importin beta complex formation; Rango CFP/YFP FRET sensor + importin beta, 45 min; Potency, µM (titrated, usually from 92.2 µM); 0.031% of 340,000 active; calls by dose curve; note: nearly all actives have a fitted effect of over 15% in size
# Target sequence (Q14974 whole entry, looked up): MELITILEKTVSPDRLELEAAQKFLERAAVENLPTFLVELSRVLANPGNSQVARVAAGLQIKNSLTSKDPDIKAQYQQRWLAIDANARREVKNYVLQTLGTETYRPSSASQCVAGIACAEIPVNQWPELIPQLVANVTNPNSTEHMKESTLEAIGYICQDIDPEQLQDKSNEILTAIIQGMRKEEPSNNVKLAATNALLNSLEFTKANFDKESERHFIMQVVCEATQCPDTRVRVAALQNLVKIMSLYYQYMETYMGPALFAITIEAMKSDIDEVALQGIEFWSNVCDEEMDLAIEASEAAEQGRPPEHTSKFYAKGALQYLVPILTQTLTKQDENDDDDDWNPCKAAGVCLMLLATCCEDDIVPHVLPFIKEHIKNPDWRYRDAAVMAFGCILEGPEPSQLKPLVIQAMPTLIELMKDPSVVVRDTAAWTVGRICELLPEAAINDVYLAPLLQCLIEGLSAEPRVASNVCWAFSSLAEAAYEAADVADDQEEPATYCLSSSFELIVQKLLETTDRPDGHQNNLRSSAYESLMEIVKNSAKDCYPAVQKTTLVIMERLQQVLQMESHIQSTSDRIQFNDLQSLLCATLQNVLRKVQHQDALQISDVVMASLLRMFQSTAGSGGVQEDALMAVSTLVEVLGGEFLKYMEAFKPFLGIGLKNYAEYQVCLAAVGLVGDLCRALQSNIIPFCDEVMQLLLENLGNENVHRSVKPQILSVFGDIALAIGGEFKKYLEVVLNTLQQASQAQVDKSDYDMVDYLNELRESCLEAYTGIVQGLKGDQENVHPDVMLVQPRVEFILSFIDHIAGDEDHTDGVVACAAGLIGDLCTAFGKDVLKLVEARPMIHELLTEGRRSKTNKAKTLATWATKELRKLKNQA
#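 FRET biosensor (snurportin 1 IBB flanked by EYFP and cerulean), 50 nM, with compound 5 min, then 0.125 microM importin beta in PBS, 1 mM DTT, 0.02% Tween-20, 0.1% BSA. CFP/YFP ratio read after 45 min at room temperature; pre-read flags interference.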
# Tb PFK KinaseGlo = Tb phosphofructokinase inhibition, orthogonal luminescence; shares compounds with Tb PFK inh-1; Tb PFK enzyme, ATP depletion, Kinase-Glo Plus luminescence; Potency, µM (top dose mostly 57.5 µM); 47% of 1,100 active; AID 504636; calls by dose curve; note: nearly all actives have a fitted effect of over 60% in size
# Tb PFK inh-2 = validation of T. brucei phosphofructokinase inhibitors; purified T. brucei PFK, ADP-Glo luminescence, 45 min; Potency, µM (doses to about 57.5 µM), actives largely listed as inhibitors; shares compounds with Tb PFK inh-1; AID 504637; 41% of 1,100 active; note: nearly all actives have a fitted effect of over 60% in size
# A number is an active result; . = inactive; ? = inconclusive; / = not tested or not shown; [ ] = remark or other dose. Unless noted, calls come from the whole dose curve; as a rule, active = well fitted curve in the direction sought with a large enough effect; inconclusive = small, poorly fitted or top-dose-only effect, or another doubt; inactive = no such curve, though single readings can be large; an effect the other way counts as inactive or inconclusive.
SMILES,Tb PFK inh-1,PKM2 act,ELG1 DNA repair,PGK inhibitor,Rango dissoc inh,Rango-impB inh,Tb PFK KinaseGlo,Tb PFK inh-2
O=C(NC1CCCCC1)C1CCN(C(=O)c2ccc(-c3ccccc3)cc2)CC1,.,.,?,.,.,.,/,/
O=c1[nH]sc2cc(F)ccc12,?,.,.,.,.,.,19µM,27µM
Cn1cccc1/C=C1\C(=O)NC(=O)N(Cc2ccccc2)C1=O,.,.,?,.,.,?,/,/
O=C1CC(c2ccc(C(F)(F)F)cc2)c2c(c3ccccc3oc2=O)O1 (stereo not drawn),/,/,/,.,/,/,/,/
CCSc1nnc(NC(=O)c2cccn(Cc3ccc(Cl)cc3)c2=O)s1,/,/,/,.,/,/,/,/
CS(=O)(=O)N1CC(C(=O)NC2CCCC2)Oc2ccc(Cl)cc21 (stereo not drawn),19µM,.,.,.,.,.,9.5µM,24µM
O=C(NN1C(=O)C2C3C=CC([C@H]4CC34)[C@@H]2C1=O)c1ccc(Br)cc1 (stereo partly drawn),.,.,?,.,.,.,/,/
CC(C)OP(=O)(OC(C)C)C(Nc1ccccc1)c1cccc2c1OCO2 (stereo not drawn),.,.,?,.,.,.,/,/
COc1ccc(-c2nc(CN3C(=O)CN=C(c4ccccc4)c4ccccc43)c(C)o2)cc1,/,/,/,.,/,/,/,/
CNc1cc(CSC)nc(SCc2ccc(Cl)c(Cl)c2)n1,21.3µM,.,.,.[11.5 µM],.,.,5.36µM,8.49µM
COC(=O)[C@@]1(C)CC[C@]2(C)CC[C@@]3(C)C(=CC(=O)C4[C@@]5(C)CC[C@H](O)C(C)(C)[C@@H]5CC[C@]43C)[C@H]2C1 (stereo partly drawn),.,.,?,.,.,.,/,/
COC(=O)[C@H](Cc1ccccc1)N(Cc1ccccc1)S(=O)(=O)N(Cc1ccccc1)[C@@H](Cc1ccccc1)C(=O)OC,.,/,?,.,.,.,/,/
C=CCN1C(=O)N/C(=C/c2ccc(C)o2)C1=O,16.9µM,?,.,/,.,.,16.9µM,?
COc1ccc(CN2CCN(C(=O)COc3ccccc3)CC2)c(OC)c1,/,/,/,.,/,/,/,/
O=C(O)c1ccc(-n2cccc2/C=C2/SC(=O)N(CC(=O)N3CCCC3)C2=O)cc1,?,.,.,?,.,.,4.8µM,5.4µM
CC12CCC3C(CCC4(O)CC(O)CCC34C=O)C1(O)CCC2C1=CC(=O)OC1 (stereo not drawn),/,/,/,.,.,.,/,/
NN1C(=O)/C(=C2/Sc3ccccc3N2CCCS(=O)(=O)O)SC1=S,30.1µM,.,.,?,?,?,19µM,?
O=c1[nH]c(=S)n(Cc2ccc(F)cc2)c(O)c1/C=N/N1CCCCCC1,.,.,.,.,?,?,/,/
C[C@H]1[C@H](OC(=O)CCC(=O)NCc2ccc(C(=O)O)cc2)O[C@@H]2O[C@@]3(C)CC[C@H]4[C@H](C)CC[C@@H]1C24OO3,.,/,?,.,.,.,/,/
C/C(=N\NC(N)=S)C12CC3CC(CC(C3)C1)C2,.,.,?,.,.,.,/,/
CCNC(=O)O/N=C(\C)c1sc(-c2ccccc2)nc1C,.,.,?,.,.,.,/,/
N#Cc1ccc2ccn(CC(=O)NCc3ccco3)c2c1,21µM,.,.,.,.,.,13µM,30µM
CC(=O)NS(=O)(=O)c1ccc(NC(=O)CSc2ccc(Cl)cc2)cc1,30µM,.,.,.,.,.,13µM,30µM
N#Cc1cn(Cc2ccccc2)c(=O)[nH]c1=O,.,.,.,.,?,.,/,/
CCN(CC)C(=O)c1ccc(NC(=S)NC(=O)CCc2ccccc2)cc1,.,.,.,.,.,.,/,/
SMILES,Tb PFK inh-1,PKM2 act,ELG1 DNA repair,PGK inhibitor,Rango dissoc inh,Rango-impB inh,Tb PFK KinaseGlo,Tb PFK inh-2
O=C1N=c2ccccc2=C1c1sc(Nc2ccc(O)cc2)nc1O,?,.,?,.,.,.,.,.
COc1ccc(C(=O)COC(=O)/C=C/c2ccccc2)c(OC)c1,?,/,?,.,.,.,?,.
O=C(OCc1ccc(Cl)c(Cl)c1)c1ccc[nH]1,?,.,?,.,.,.,24µM,21µM
O=C(Cc1ccc(F)cc1)N/N=C/c1ccc(-c2ccc(Cl)c(C(=O)O)c2)o1,?,.,.,.,.,.,?,?
O=[N+]([O-])c1c(Nc2ccc(O)cc2)cc(Cl)c2nonc12,?,/,?,.,.,.,7.57µM,?
COc1ccc(-c2csc(NS(=O)(=O)c3ccc([N+](=O)[O-])cc3)n2)cc1,?,.,.,.,.,.,.,?
O=c1c2cc(F)ccc2sn1-c1ccccc1,6.75µM,/,?,.,.,.,?,?
CC(C)CCNC(=O)Cn1c(=O)oc2cc(S(=O)(=O)N3CCc4ccccc43)ccc21,.,.,?,.,.,.,/,/
O=C(O)c1cccc(-n2sc3ccccc3c2=O)c1,6.01µM,/,.,.,.,.,15.1µM,16.9µM
Nc1ccccc1SSc1ccccc1N,?,.,?,.,.,.,8.49µM,13.5µM
O=C1C(SCCO)=C(SCCO)C(=O)c2ccccc21,9.5µM,/,?,.,.,.,0.6µM,?
O=C(OCc1ccc(Cl)c(Cl)c1)c1cnccn1,?,.,.,.,.,.,24µM,27µM
O=c1c2ccccc2sn1-c1ccccc1,4.78µM,.,?,.,.,.,?,7.57µM
CC1=CC(=O)C2=C(C)C[C@H](O)[C@@H]3[C@H](OC(=O)[C@H]3C)[C@@H]12,.,/,.,.,.,.,/,/
COc1ccc(C(=O)Nc2nnc(CC(=O)N/N=C/c3ccc(O)cc3O)s2)cc1,?,/,?,/,/,/,.,?
COc1cccc(-n2c(/C=C/c3cccc(C)c3)nc3ccccc3c2=O)c1,/,/,/,.,/,/,/,/
CCn1cc(/C=N\NC(=O)Cc2ccc(Cl)cc2)cn1,19µM,.,.,.,.,.,7.6µM,15µM
Cc1cc(C)c(C)c(S(=O)(=O)N2CCC(C(=O)OCC(=O)N3c4ccccc4NC(=O)C3(C)C)CC2)c1C,?,.,.,.,.,.,?,?
O=C(O)c1cccc(-n2cccc2/C=N/O)c1,21µM,.,.,?,.,.,?,?
Cc1ccc(C)c(OCCCC(=O)Nc2ccc(N3CCOCC3)cc2)c1,?,.,?,/,/,/,.,.
CN(C)/C=c1\sc2c(C#N)cc(C(=O)c3ccc(Br)cc3)n2c1=O,.,.,.,.,?,?,/,/
CCOC(=O)c1ccc(NC(=O)C2C3C=CC(O3)C2C(=O)O)cc1 (stereo not drawn),.,.,?,/,/,/,/,/
NCC1(c2ccc3c(c2)OCCO3)CCCC1,.,.,.,.,.,.,/,/

# High-throughput results (PubChem)
